Assay in all cases: DAPPL (digital affinity profiling via proximity ligation, sequencing); 10 mM Tris-HCl pH 7.5, 50 mM NaCl, 1 mM DTT, 4% glycerol, room temperature, 30 min; GST-TFs on glutathione beads, 16-mer random dsDNA library, 0.1% formaldehyde crosslink after washing; high values mean tight binding
One assay has as its target T1, FLI1 (Homo sapiens, UniProt Q01543 1-452).
T1 sequence: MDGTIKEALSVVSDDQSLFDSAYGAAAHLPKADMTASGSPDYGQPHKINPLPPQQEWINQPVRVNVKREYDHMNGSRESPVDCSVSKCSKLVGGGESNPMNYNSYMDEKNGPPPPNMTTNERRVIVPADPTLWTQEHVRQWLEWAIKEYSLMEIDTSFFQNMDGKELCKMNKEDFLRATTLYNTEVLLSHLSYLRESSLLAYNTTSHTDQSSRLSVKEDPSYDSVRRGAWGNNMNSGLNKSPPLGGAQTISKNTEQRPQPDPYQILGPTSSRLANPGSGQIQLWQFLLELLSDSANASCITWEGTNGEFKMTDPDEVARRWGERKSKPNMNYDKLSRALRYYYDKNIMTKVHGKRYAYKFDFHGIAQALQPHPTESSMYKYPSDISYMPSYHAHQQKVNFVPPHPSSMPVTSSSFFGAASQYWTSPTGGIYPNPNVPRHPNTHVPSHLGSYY
The conditions noted are these: protein: recombinant; tags: N-terminal GST; dsDNA, one strand shown. In outline: (§1)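 The binding signal reported is, for every hexamer, its read frequency for a factor over its read frequency for the tag-only sample. Reads came from pools of yeast-expressed, GST-fused human transcription factors on glutathione beads, barcoded with DNA and mixed with that sample, which were incubated with 200 nmole of a random double-stranded 16-mer DNA library in Tris/NaCl/DTT/glycerol buffer at room temperature for 30 min. After washing, the pools were crosslinked with 0.1% formaldehyde, proximity-ligated with BsaI/T4 ligase for 1 h at 37 °C, PCR-amplified and sequenced on an Illumina NextSeq500.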

The next assay addresses T2, ELK1 (Homo sapiens, UniProt P19419 1-428).
T2 sequence: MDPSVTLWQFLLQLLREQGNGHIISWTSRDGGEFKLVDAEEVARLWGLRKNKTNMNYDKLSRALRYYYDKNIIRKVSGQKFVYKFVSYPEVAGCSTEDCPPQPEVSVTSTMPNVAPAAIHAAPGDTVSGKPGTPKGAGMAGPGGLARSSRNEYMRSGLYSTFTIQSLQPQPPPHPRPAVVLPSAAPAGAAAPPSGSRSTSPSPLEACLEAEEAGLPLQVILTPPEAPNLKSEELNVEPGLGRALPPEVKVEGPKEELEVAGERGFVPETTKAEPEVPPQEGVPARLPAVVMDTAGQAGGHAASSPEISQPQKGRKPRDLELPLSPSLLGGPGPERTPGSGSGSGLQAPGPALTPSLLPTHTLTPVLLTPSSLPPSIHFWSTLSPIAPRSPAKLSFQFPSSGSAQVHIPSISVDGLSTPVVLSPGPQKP
The conditions noted are these: protein: recombinant; tags: N-terminal GST; dsDNA, one strand shown. In outline:
as §1

The next assay deals with T3, GABPA (Homo sapiens, UniProt Q06546 1-454).
T3 sequence: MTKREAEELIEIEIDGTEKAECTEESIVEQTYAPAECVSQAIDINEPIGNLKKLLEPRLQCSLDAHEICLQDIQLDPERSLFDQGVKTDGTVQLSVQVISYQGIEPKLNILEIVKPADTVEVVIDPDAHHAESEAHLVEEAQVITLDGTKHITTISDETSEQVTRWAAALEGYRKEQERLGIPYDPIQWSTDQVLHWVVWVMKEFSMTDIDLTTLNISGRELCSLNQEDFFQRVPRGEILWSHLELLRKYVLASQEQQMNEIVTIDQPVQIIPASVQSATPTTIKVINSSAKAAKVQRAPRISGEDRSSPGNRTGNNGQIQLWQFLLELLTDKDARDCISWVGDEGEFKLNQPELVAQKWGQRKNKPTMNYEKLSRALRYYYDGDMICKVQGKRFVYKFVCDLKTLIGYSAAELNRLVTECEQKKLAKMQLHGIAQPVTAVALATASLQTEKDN
The conditions noted are these: protein: recombinant; tags: N-terminal GST; dsDNA, one strand shown. The essentials:
as §1

A further assay deals with T4, ERG (Homo sapiens, UniProt P11308 1-479).
T4 sequence: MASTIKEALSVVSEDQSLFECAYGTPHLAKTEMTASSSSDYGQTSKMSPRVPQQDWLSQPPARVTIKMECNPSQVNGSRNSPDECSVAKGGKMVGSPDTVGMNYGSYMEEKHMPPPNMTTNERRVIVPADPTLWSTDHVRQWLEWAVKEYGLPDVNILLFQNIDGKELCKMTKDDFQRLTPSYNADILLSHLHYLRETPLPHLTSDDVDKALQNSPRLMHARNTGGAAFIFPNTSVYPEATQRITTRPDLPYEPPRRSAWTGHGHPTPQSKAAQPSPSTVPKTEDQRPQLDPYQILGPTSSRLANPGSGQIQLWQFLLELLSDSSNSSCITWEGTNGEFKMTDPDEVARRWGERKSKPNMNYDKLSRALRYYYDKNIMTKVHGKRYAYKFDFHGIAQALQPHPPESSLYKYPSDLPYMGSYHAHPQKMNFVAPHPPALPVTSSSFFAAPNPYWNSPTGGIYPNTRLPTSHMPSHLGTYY
The conditions noted are these: protein: recombinant; tags: N-terminal GST; dsDNA, one strand shown. In outline:
as §1

For a further assay, the target named is ELF1 (Homo sapiens, UniProt P32519 1-619). To be noted: protein: recombinant; tags: N-terminal GST; dsDNA, one strand shown. In outline:
as §1

A further assay has as its target T5, EHF (Homo sapiens, UniProt Q9NZC4 1-300).
T5 sequence: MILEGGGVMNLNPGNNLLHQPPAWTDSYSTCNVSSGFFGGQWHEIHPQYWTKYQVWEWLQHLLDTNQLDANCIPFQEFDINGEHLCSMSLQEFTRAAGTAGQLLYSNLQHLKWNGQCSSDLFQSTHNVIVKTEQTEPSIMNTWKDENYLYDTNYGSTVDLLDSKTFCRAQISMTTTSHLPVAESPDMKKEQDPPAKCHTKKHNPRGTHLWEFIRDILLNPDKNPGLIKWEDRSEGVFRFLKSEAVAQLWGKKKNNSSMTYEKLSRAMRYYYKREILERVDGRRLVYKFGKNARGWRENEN
To be noted: protein: recombinant; tags: N-terminal GST; dsDNA, one strand shown. The essentials:
as §1

The target of a further assay is SPI1 (Homo sapiens, UniProt P17947 1-270). To be noted: protein: recombinant; tags: N-terminal GST; dsDNA, one strand shown. The essentials: as §1
For the next assay, the target named is SPIB (Homo sapiens, UniProt Q01892 1-262). The conditions noted are these: protein: recombinant; tags: N-terminal GST; dsDNA, one strand shown. The essentials:
as §1

For another assay, the target named is T6, ELK3 (Homo sapiens, UniProt P41970 1-407).
T6 sequence: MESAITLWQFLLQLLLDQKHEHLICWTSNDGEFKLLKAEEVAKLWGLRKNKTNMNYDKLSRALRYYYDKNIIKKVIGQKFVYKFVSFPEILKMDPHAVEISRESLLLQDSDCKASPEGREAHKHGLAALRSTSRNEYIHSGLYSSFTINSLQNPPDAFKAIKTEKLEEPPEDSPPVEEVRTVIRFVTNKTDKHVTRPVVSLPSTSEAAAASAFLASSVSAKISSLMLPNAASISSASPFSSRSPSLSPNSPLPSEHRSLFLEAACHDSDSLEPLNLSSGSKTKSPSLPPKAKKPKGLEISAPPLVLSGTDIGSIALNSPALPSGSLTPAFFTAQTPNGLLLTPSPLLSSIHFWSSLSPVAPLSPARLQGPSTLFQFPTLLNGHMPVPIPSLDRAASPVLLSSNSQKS
To be noted: protein: recombinant; tags: N-terminal GST; dsDNA, one strand shown. In outline: as §1

Another assay concerns the target T7, FEV (Homo sapiens, UniProt Q99581 1-238).
T7 sequence: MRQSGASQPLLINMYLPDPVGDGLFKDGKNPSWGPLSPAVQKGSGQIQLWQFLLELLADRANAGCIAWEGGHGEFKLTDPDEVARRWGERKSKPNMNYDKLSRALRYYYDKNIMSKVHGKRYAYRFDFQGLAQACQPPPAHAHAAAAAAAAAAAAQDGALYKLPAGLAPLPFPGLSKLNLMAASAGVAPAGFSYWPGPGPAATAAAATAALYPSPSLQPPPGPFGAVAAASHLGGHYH
The conditions noted are these: protein: recombinant; tags: N-terminal GST; dsDNA, one strand shown. In outline:
as §1

For the next assay, the target named is ETV5 (Homo sapiens, UniProt P41161 1-510). To be noted: protein: recombinant; tags: N-terminal GST; dsDNA, one strand shown. The essentials:
as §1

The target in a further assay is HSF1 (Homo sapiens, UniProt Q00613 1-529). To be noted: protein: recombinant; tags: N-terminal GST; chain copies: 3; dsDNA, one strand shown. In outline:
as §1

The target in the next assay is T8, SPIC (Homo sapiens, UniProt Q8N5J4 1-248).
T8 sequence: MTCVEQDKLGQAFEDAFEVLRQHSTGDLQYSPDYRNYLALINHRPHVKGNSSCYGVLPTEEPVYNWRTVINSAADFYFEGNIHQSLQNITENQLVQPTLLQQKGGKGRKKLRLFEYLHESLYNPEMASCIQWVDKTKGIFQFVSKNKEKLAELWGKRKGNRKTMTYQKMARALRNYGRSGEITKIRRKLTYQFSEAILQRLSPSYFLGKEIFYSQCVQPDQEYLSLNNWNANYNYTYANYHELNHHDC
The conditions noted are these: protein: recombinant; tags: N-terminal GST; dsDNA, one strand shown. The essentials:
as §1

The target in the next assay is ELF4 (Homo sapiens, UniProt Q99607 1-663). To be noted: protein: recombinant; tags: N-terminal GST; dsDNA, one strand shown. In outline:
as §1

A further assay has as its target T9, ELK4 (Homo sapiens, UniProt P28324-2 1-405).
T9 sequence: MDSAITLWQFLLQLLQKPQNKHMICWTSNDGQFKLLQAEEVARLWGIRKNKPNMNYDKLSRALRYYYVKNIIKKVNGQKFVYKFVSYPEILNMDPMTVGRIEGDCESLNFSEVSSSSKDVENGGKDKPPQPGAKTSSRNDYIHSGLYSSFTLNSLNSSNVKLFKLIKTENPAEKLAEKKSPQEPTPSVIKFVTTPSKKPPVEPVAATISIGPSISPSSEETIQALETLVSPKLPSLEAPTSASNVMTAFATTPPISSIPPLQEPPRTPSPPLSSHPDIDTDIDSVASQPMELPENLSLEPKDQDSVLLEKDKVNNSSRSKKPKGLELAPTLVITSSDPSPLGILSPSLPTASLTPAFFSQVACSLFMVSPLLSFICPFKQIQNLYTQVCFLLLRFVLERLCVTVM
The conditions noted are these: protein: recombinant; tags: N-terminal GST; dsDNA, one strand shown. The essentials:
as §1

The next assay deals with T10, ETV2 (Homo sapiens, UniProt O00321 1-342).
T10 sequence: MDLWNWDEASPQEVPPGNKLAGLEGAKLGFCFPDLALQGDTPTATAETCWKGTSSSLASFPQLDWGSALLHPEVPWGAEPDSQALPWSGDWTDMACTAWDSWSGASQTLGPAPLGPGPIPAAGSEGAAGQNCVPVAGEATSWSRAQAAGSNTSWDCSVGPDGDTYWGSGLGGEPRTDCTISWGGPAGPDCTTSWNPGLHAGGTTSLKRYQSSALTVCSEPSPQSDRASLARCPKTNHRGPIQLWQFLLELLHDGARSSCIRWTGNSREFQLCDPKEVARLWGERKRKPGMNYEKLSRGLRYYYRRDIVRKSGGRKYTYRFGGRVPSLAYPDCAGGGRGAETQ
The conditions noted are these: protein: recombinant; tags: N-terminal GST; dsDNA, one strand shown. The essentials: as §1

In the next assay the target is ETV1 (Homo sapiens, UniProt P50549 1-477). The conditions noted are these: protein: recombinant; tags: N-terminal GST; dsDNA, one strand shown. The essentials: as §1
Sequence of ETV1 (P50549 whole entry): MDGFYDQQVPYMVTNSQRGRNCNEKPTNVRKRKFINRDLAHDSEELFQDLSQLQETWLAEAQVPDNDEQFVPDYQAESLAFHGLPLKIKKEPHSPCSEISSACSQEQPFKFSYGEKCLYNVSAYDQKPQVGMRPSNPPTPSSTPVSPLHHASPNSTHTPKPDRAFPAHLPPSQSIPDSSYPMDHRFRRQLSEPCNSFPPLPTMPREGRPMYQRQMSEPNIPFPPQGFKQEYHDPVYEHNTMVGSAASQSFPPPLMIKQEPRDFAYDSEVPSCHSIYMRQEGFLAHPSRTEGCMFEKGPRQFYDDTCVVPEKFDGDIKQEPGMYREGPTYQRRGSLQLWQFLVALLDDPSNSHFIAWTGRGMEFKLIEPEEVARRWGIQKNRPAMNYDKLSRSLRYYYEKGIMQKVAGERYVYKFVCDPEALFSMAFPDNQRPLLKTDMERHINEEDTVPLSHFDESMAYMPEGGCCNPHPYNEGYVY

Sequence of HSF1 (Q00613 whole entry): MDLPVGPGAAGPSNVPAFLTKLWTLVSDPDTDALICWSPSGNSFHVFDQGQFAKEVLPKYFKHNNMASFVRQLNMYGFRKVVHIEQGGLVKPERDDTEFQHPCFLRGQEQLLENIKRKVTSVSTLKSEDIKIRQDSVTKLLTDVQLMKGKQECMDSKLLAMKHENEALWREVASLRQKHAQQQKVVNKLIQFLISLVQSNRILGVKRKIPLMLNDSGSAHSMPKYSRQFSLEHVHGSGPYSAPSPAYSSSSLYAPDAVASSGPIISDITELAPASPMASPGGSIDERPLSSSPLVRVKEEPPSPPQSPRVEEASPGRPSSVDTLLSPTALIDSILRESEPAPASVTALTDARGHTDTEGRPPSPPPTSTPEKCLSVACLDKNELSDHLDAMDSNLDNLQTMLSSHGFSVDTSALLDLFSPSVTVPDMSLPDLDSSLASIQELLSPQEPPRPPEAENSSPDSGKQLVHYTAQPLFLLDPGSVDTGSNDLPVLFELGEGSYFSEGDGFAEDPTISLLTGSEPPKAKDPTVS
Sequence of ELF4 (Q99607 whole entry): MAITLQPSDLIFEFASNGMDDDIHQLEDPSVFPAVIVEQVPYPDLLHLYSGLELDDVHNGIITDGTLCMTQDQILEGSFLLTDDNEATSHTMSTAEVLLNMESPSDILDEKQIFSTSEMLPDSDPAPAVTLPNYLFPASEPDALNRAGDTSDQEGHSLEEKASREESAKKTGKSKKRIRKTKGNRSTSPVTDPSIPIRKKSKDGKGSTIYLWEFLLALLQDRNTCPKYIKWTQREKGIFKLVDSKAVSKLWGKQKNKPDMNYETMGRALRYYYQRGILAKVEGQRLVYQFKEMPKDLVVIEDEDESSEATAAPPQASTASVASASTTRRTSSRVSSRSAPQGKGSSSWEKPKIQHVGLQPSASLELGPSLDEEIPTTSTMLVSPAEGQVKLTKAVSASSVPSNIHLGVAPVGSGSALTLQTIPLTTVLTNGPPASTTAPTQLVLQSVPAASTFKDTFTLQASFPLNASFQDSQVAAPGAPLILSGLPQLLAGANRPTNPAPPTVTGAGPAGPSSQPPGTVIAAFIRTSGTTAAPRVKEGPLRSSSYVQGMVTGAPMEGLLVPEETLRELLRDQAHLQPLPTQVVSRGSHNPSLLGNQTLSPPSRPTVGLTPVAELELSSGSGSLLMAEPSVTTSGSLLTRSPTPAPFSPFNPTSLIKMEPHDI
Sequence of ETV5 (P41161 whole entry): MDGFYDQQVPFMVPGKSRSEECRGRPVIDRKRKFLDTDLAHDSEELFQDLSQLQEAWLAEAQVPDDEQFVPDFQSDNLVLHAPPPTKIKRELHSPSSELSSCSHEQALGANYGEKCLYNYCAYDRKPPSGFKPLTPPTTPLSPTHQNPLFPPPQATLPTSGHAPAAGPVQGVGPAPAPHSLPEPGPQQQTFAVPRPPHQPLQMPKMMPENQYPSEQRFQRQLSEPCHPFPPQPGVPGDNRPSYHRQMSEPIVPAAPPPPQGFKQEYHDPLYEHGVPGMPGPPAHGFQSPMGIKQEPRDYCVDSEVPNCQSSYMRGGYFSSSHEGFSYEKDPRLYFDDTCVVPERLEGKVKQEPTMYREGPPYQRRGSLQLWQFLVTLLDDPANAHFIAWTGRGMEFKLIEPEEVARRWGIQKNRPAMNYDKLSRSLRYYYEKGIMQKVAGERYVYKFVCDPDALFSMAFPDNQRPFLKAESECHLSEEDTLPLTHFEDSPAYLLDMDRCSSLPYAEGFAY
Sequence of ELF1 (P32519 whole entry): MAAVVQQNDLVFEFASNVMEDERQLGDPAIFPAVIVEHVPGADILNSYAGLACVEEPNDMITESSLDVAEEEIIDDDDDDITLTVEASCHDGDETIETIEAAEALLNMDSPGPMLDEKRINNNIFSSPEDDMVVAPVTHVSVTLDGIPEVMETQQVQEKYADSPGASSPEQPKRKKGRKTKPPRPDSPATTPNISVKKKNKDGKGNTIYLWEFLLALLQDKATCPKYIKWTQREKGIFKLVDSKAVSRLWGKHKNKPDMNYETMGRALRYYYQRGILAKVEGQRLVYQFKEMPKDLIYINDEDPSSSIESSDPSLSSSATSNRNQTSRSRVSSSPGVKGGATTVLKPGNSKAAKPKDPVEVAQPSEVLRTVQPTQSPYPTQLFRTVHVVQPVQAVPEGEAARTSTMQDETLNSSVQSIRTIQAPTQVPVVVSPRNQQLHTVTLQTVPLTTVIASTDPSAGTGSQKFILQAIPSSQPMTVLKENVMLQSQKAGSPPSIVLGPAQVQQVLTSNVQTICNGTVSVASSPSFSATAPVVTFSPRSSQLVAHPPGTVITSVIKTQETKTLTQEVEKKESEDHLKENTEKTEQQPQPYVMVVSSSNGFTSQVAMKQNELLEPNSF
Sequence of SPIB (Q01892 whole entry): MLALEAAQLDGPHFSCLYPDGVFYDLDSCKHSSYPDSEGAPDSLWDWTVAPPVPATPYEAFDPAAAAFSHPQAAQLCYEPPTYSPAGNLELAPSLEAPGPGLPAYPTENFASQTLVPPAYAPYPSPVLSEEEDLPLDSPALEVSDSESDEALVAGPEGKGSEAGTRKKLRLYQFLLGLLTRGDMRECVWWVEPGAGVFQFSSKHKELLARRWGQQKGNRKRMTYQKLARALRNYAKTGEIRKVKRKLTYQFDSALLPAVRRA

As to CGATAG, the binding signal in the assay with FLI1 was 1.07 fold enrichment (6-mer frequency, TF over GST control); with ELK1, 1.11 fold enrichment (6-mer frequency, TF over GST control); with GABPA, 1.18 fold enrichment (6-mer frequency, TF over GST control); in the assay with ERG, 1.16 fold enrichment (6-mer frequency, TF over GST control); with ELF1 it was 1.15 fold enrichment (6-mer frequency, TF over GST control); with EHF it was 1.05 fold enrichment (6-mer frequency, TF over GST control). Further, the binding signal with SPI1 was 1.1 fold enrichment (6-mer frequency, TF over GST control); with SPIB it was 1.07 fold enrichment (6-mer frequency, TF over GST control); in the assay with ELK3, 1.11 fold enrichment (6-mer frequency, TF over GST control); with FEV, 1.15 fold enrichment (6-mer frequency, TF over GST control); in the assay with ETV5, 1.18 fold enrichment (6-mer frequency, TF over GST control); with HSF1, 1.14 fold enrichment (6-mer frequency, TF over GST control). In addition, the binding signal with SPIC was 1.18 fold enrichment (6-mer frequency, TF over GST control); with ELF4 it was 1.12 fold enrichment (6-mer frequency, TF over GST control); with ELK4 it was 1.16 fold enrichment (6-mer frequency, TF over GST control); with ETV2, 1.16 fold enrichment (6-mer frequency, TF over GST control); in the assay with ETV1, 1.16 fold enrichment (6-mer frequency, TF over GST control).

For the origin of these results see article PMC7862700, “An all-to-all approach to the identification of sequence-specific readers for epigenetic DNA modifications on cytosine”.
